In PubChem BioAssay AID1159580 (chemical genetic matrix, 2015):
Several values for one entry are separate records, joined by “and”; a condition that tells them apart may be missing. Equal entries are not always repeated. Out of some 5,500 compounds screened, about 2,000 (36%) were called active. Not shown: some 18% with an inconclusive outcome. Cut-off read from the data, not from the text of the source: active = normalized growth mostly below about 0.91 (no sharp cut-off); inconclusive = no clear call, values can overlap the other calls; inactive = mostly above about 0.92. The list shows a part of the results.

Assay: chemical genetic growth profiling, strain panel (AID 1159580);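 note: tested at 20 µM; growth read once vehicle control cultures reached saturation at 30 °C; 1 = growth at the plate median or of vehicle wells; lower values mean less growth of the strain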
Conditions: S. cerevisiae deletion strains, growth OD

Measured: normalized growth

CCN(CC)C(=O)c1cccc(C)c1
inactive: locus YAL013W, strain DEP1, hits give low values 1 | locus YAL021C, strain ccr4, hits give low values 1.03 | locus YAL026C, strain drs2, hits give low values 1.03 | locus YAL030W, strain snc1, hits give low values 1.04 | locus YBL061C, strain skt5, hits give low values 1.04 | locus YBR009C, strain hhf1, hits give low values 1.01 | locus YBR021W, strain FUR4, hits give low values 1.01 | locus YBR023C, strain chs3, hits give low values 1.03 | locus YBR171W, strain sec66, hits give low values 1.04 | locus YBR229C, strain ROT2, hits give low values 1.01 | locus YBR231C, strain swc5, hits give low values 1.05 | locus YBR279W, strain paf1, hits give low values 1.02 | locus YCL011C, strain gbp2, hits give low values 1.02 | locus YCL016C, strain dcc1, hits give low values 1.03 | locus YCL029C, strain bik1, hits give low values 0.992 | locus YCL069W, strain vba3, hits give low values 1.04 | locus YCR088W, strain abp1, hits give low values 1.04 | locus YDL005C, strain med2, hits give low values 1.03 | locus YDL035C, strain GPR1, hits give low values 1 | locus YDL040C, strain nat1, hits give low values 1.03 | locus YDL074C, strain BRE1, hits give low values 1.02 | locus YDL101C, strain DUN1, hits give low values 0.999 | locus YDL134C, strain PPH21, hits give low values 1.01 | locus YDL185W, strain tfp1, hits give low values 0.957 | locus YDL192W, strain arf1, hits give low values 0.996 | locus YDR001C, strain nth1, hits give low values 1.03 | locus YDR069C, strain doa4, hits give low values 1.02 | locus YDR101C, strain arx1, hits give low values 1 | locus YDR137W, strain rgp1, hits give low values 1.04 | locus YDR150W, strain NUM1, hits give low values 0.981 | locus YDR159W, strain sac3, hits give low values 1.05 | locus YDR162C, strain NBP2, hits give low values 0.972 | locus YDR195W, strain ref2 1.11 | locus YDR297W, strain sur2, hits give low values 1.03 | locus YDR318W, strain mcm21, hits give low values 1 | locus YDR334W, strain swr1, hits give low values 1.03 | locus YDR335W, strain msn5, hits give low values 1.03 | locus YDR388W, hits give low values 1.01 | locus YDR392W, strain spt3, hits give low values 1.05 | locus YDR502C, strain sam2, hits give low values 0.994 | locus YEL003W, strain gim4, hits give low values 1.02 | locus YEL037C, strain rad23, hits give low values 1.04 | locus YEL061C, strain CIN8 (second series), hits give low values 1.02 | locus YEL061C, strain CIN8, hits give low values 1.01 | locus YER015W, strain faa2, hits give low values 1.03 | locus YER016W, strain bim1, hits give low values 1.02 | locus YER110C, hits give low values 1.01 | locus YER111C, strain swi4, hits give low values 1.05 | locus YER155C, strain BEM2 (second series), hits give low values 1.07 | locus YER155C, strain BEM2, hits give low values 1.01 | locus YER167W, strain BCK2, hits give low values 1.03 | locus YFR010W, strain ubp6, hits give low values 1.03 | locus YGL078C, strain dbp3, hits give low values 0.997 | locus YGL086W, strain mad1, hits give low values 1 | locus YGL167C, strain pmr1, hits give low values 1.03 | locus YGL173C, strain kem1, hits give low values 1.01 | locus YGL227W, strain vid30, hits give low values 1.04 | locus YGL240W, strain doc1, hits give low values 1.03 | locus YGL248W, strain PDE1, hits give low values 1.01 | locus YGL253W, strain hxk2, hits give low values 1.02 | locus YGR078C, strain PAC10, hits give low values 0.98 | locus YGR135W, strain pre9, hits give low values 0.982 | locus YGR229C, strain SMI1, hits give low values 1.01 | locus YGR252W, strain gcn5, hits give low values 0.98 | locus YHR013C, strain ard1, hits give low values 1.1 | locus YHR027C, strain rpn1, hits give low values 1.02 | locus YHR030C, strain SLT2, hits give low values 1.01 and 0.932 | locus YHR079C, strain IRE1 (second series), hits give low values 1 | locus YHR079C, strain IRE1, hits give low values 0.977 | locus YHR094C, strain hxt1, hits give low values 0.997 | locus YHR129C, strain ARP1, hits give low values 1.02 | locus YHR142W, strain chs7, hits give low values 1.02 | locus YHR200W, strain rpn10, hits give low values 0.998 | locus YIL066C, strain RNR3, hits give low values 0.998 | locus YIL073C, strain SPO22, hits give low values 0.97 | locus YIL125W, strain kgd1, hits give low values 1 | locus YIR030C, strain dcg1, hits give low values 0.996 | locus YJL092W, strain hpr5, hits give low values 1.03 | locus YJL095W, strain BCK1 (second series), hits give low values 1.04 | locus YJL095W, strain BCK1, hits give low values 1.04 and 0.974 | locus YJL115W, strain asf1, hits give low values 1.06 | locus YJL129C, strain trk1, hits give low values 1.08 | locus YJL134W, strain LCB3, hits give low values 1 | locus YJL154C, strain vps35, hits give low values 1.03 | locus YJL164C, strain tpk1, hits give low values 1.02 | locus YJL166W, strain qcr8, hits give low values 1.02 | locus YJL168C, strain set2, hits give low values 1 | locus YJL187C, strain SWE1 (second series), hits give low values 0.994 | locus YJR043C, strain POL32, hits give low values 0.999 | locus YJR066W, strain TOR1, hits give low values 0.942 | locus YJR075W, strain HOC1, hits give low values 1.02
